Source: PubChem BioAssay
A selection: hits, their analogues and other compounds. The true share with any hit is near 2.3%.
ATXN2 expr inh: ATXN2 expression inhibition; HEK-293 ATXN2-luciferase reporter, luminescence, 24 h; Potency, µM (highest dose often 57 µM), for inactives: at the highest dose activity change, negative = inhibition, actives largely listed as inhibitors; actives 0.72% (n = 360,000); further: on the % scale 0 is the no-effect control and ±100 the full control effect; nearly all actives have a fitted effect of over 55% in size
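ATXN2-luciferase reporter cells (luciferase flanked by upstream and downstream ATXN2 gene portions) were treated 24 h at 37 °C with compounds at up to 57 uM. SteadyGlo luminescence gave expression; GF-AFC fluorescence gave viability.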
TGFb SMAD3 inh: inhibitors of TGF-b signaling; actives 1.2% (n = 410,000); HepG2 CAGA-GFP TGF-b/SMAD3 reporter, GFP fluorescence, 18 h; TGF-beta stimulated, 500 pg/mL final; Potency, µM (doses to about 46.1 µM), inactives show at the highest dose activity, negative = inhibition, actives largely listed as inhibitors; AID 588855; further: on the % scale 0 is the no-effect control and ±100 the full control effect; nearly all actives have a fitted effect of over 65% in size
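Smad-responsive CAGA-GFP expression was quantified in HEPG2 cells exposed to compounds and 500 pg/mL final TGF-beta for 18 h at 37 degrees C; unstimulated wells defined full inhibition.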
HepG2 viability: counter-screen for TGF-b inhibitors: cytotoxicity in HepG2 cells; HepG2 CAGA-GFP viability, ATP luminescence, 18 h; Potency, µM (series often up to 46.1 µM), inactives show top-dose activity change, negative = cytotoxicity, hits mostly cytotoxic; actives 0.76% (n = 410,000); AID 588856
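CellTiter-Glo luminescence gave cytotoxicity after 18 hours at 37 degrees C. The cells were HepG2 CAGA-GFP in 1% FBS DMEM, stimulated with 500 pg/mL TGF-beta after compound addition. %Activity was normalised to no-cell wells (complete cell-killing) and DMSO (no toxicity), and curves were fitted and classified.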
S2 tox: reduces viability in counter-screen for ATXN expression inhibitors; S2 cells (HEK-293 line with an ATXN2-luciferase reporter) viability, CellTiter-Fluor protease fluorescence, 24 h; Potency, µM (series often up to 56.7 µM), usual class: cytotoxic; actives 0.49% (n = 400,000); further: nearly all actives have a fitted effect of over 40% in size
* = called active by the depositor; i = inactive; ? = inconclusive; · = not tested or not shown; ! = a repeat was not active; [ ] = remark or other dose. The call rests on the fitted dose curve; in most records, active means well fitted curve in the direction sought with a large enough effect; inconclusive means small, poorly fitted or top-dose-only effect, or another doubt; inactive means no such curve, though single readings can be large; an effect the other way counts as inactive or inconclusive. Potency means the concentration at half of the fitted maximal effect.

SMILES | ATXN2 expr inh | TGFb SMAD3 inh | HepG2 viability | S2 tox
Cc1ccc(C(=O)Nc2ncc([N+](=O)[O-])s2)cc1 | 2.8µM* | ? | -70% | ?
CCn1c(N)[n+](CC(=O)Nc2ccc(SC(F)F)cc2)c2ccccc21 | ? | ? | 14µM* | i
COC(=O)C1CCN(Cc2ccc3c(c2)CN(C(=O)c2cc4ccccc4n2C)CCO3)CC1 | · | · | · | i
CC[C@H](C)[C@@H]1NC(=O)[C@@H](CC(C)C)NC(=O)[C@H](C(C)C)NC(=O)[C@H]2CSSC[C@H](NC1=O)C(=O)N2 | 0.79µM* | 1.3µM* | 1.1µM* | ?
Cc1ccc(NS(=O)(=O)c2cc(Br)cnc2N)c(Cl)c1 | -10% | -10% | 4% | i
CCCc1ccc(-c2cc(C(=O)NN3CCOCC3)c3ccccc3n2)cc1 | 20% | 0% | -2% | i
Cc1ccc(NC(=O)COc2ccccc2CNC(C)(C)CC(C)(C)C)cc1 | 25µM* | ? | 11µM* | 22µM*
CSc1nnc(CCNC(=O)c2ccccc2C(F)(F)F)n1-c1ccc(F)cc1 | · | · | · | i
CCCC[n+]1ccn(-c2nc3ccccc3nc2[N-]S(=O)(=O)c2ccccc2)c1 | 6% | 5% | 3% | i
CC(=O)Nc1nc2cc3c(cc2s1)OCO3 | 8% | 5% | -11% | i
Cc1cc(C)c(C)c(OC(=O)c2sc(Cl)nc2C)c1 | 20µM* | 0% | 1% | 22µM*
CCc1nc(N)nc(N)c1-c1ccc(NCCN)c([N+](=O)[O-])c1 | -32% | ? | · | ?
COc1cc(OC)c(OC)cc1CN1CCOc2ccc(CN3C[C@@H](C)O[C@@H](C)C3)cc2C1 | · | · | · | i
O=C(C1CCCN(c2ncnc3c2nc2n3CCCCC2)C1)N1CCN(c2ccccc2)CC1 (centres undefined) | · | 4% | -3% | i
CC1(C(=O)NCc2ccccc2Br)CCN1C(=O)C1(c2ccc(Cl)cc2)CC1 (centres undefined) | -19% | ? | -4% | i
Cc1[nH]c2ccccc2c1C(=O)COC(=O)c1c(-c2ccccc2Cl)noc1C | -15% | -9% | -6% | i
Cc1[nH]n(-c2ccc([N+](=O)[O-])cc2)c(=O)c1C=NCCN1CCN(C(=O)c2ccc(Br)cc2)CC1 | -27% | -2% | 7.1µM* | i
CN(C)c1ccc(C(=C2C=CC(=[N+](C)C)C=C2)c2c(O)c(S(=O)(=O)[O-])cc3cc(S(=O)(=O)O)ccc23)cc1 | · | -7% | -4% | ·
Cc1cc2ccccn2c1C(=O)c1ccc([N+](=O)[O-])o1 | ? | 11µM* | 11µM* | ?
COc1ccc(CCNC(=O)c2ccc([N+](=O)[O-])cc2Cl)cc1OC | -27% | 8% | -6% | i
Cc1nc2c(nc1C)C(=O)c1ccccc1C2=O | ? | 2.2µM* | 3.5µM* | ?
Cc1cccc(C(=O)N[C@H](C(=O)Nc2ncc(C)s2)C(C)C)c1 | 8.4µM* | 11µM* | 7% | i
O=C(NCCOc1ccccc1)C1Nc2ccc(C(F)(F)F)cc2C2c3ccccc3CC12 (centres undefined) | -37% | ? | 16µM* | i
O=C(CCS(=O)(=O)c1nc(-c2cccs2)cc(C(F)(F)F)n1)Nc1ccc(F)c(Cl)c1 | · | 20µM* | 11µM* | ·
Cc1ccn(CCC(=O)N2CCOc3ccc(C(O)C4CCCCC4)cc3C2)n1 (centres undefined) | · | · | · | i
SMILES | ATXN2 expr inh | TGFb SMAD3 inh | HepG2 viability | S2 tox
O=C(CSc1c2c(nc3cc(Cl)ccc13)CCCC2)NCc1ccco1 | -5% | 18µM* | -44% | i
Clc1ccc2c(c1)C(N1CCNCC1)Cc1ccccc1S2 (centres undefined) | ? | ? | 14µM* | 32µM*
Cc1c(Cl)cccc1NC(=O)CN1C(=O)COc2ccc(S(=O)(=O)Nc3ccccc3)cc21 | -9% | 10µM* | -20% | ?
CC1C(=O)N(Cc2cn(CCC3OCCO3)nn2)CCS(=O)(=O)N1Cc1ccc(-c2ccc(Cl)cc2)cc1 (centres undefined) | ? | ? | -24% | 32µM*
Cc1cc(C)c(S(=O)(=O)NCC(c2ccc(N(C)C)cc2)N2CCc3ccccc32)c(C)c1 (centres undefined) | 13% | 1% | -18% | i
CN(c1ccccc1)c1ccc(/C=N/NC(=O)CC#N)cc1 | 13µM* | -9% | -7% | i
CCCCOc1ccc(CC(=O)N(C)O)cc1 | · | 16% | 0% | ·
Cc1cc(C)nc(SCC(=O)c2ccc(O)c(O)c2)n1 | 8% | 1% | -11% | i
CCCCN(CCCNC(=O)CN1N=C(c2ccc(C)cc2)CCC1=O)c1ccccc1 | · | 13µM* | -82% | ·
CCOC(=O)c1nnn(CC(=O)NC(=O)Nc2cccc(CC)c2)c1C(=O)OCC | 2% | ? | 11µM*! | i
S=C(NCCCN1CCOCC1)NCCCN1CCOCC1 | -7% | -17% | -1% | i
O=C(CCCN1C(=O)/C(=C/c2ccccc2)SC1=S)Nc1cccc(O)c1 | · | 14µM* | -67% | ?
C[C@@H](c1ncncc1F)C(O)(Cn1cncn1)c1ccc(F)cc1F (some centres undefined) | 14% | · | · | i
O=C(CCl)N1c2ccccc2SCC1c1ccccc1 (centres undefined) | ? | ? | -104% | 20µM*
OC[C@@H](O)[C@H](O)[C@H](O)[C@@H](O)CO | 13% | · | · | i
C=C1C(=O)[C@]23C[C@H]1CC[C@H]2[C@]1(C)[C@@H](O)CC[C@@](C)(C(=O)O)[C@H]1C[C@@H]3O | ? | 8.9µM* | -89% | ·
CC(C)(C)NC(=O)NC(=O)COC(=O)c1cccc(NS(=O)(=O)c2ccc(F)c(F)c2)c1 | 1% | 0% | -7% | i
CN1CC2(Cc3cc([N+](=O)[O-])ccc31)C(=O)OC(C)(C)OC2=O | · | -6% | 1% | ·
N#Cc1c([N+](=O)[O-])cc([N+](=O)[O-])cc1S(=O)(=O)Cc1ccccc1 | ? | 4µM* | 10µM* | 32µM*
CN(C)CCCNc1nccc(N2CCN(C)CC2)n1 | · | -1% | -29% | ·
O=C(OCC(=O)N1CCCC1=O)c1nc(Cl)c(Cl)c(Cl)c1Cl | ? | -2% | -15% | 32µM*
COc1cc(OC)c(C2SCCN2S(=O)(=O)c2ccc(F)cc2)cc1OC (centres undefined) | -13% | ? | -4% | i
CCOC(=O)C1=CCN(S(=O)(=O)c2ccccc2Br)C1c1cccc(Cl)c1 (centres undefined) | -15% | -26% | -11% | i
C=C1C(O)[C@@H]2O[C@]3(CC[C@H](/C=C/C(C)[C@@H]4CC(C)=CC5(O[C@H](C[C@@](C)(O)CO)CCC5O)O4)O3)CC[C@H]2O[C@@H]1C(O)CC(C)[C@H]1OC2(CCCCO2)CCC1C (some centres undefined) | -24% | 7.9µM* | -16% | ?
c1cnc2ccc3c(c2c1)COCO3 | -2% | -8% | -3% | i
